This is an account of results in publication PMC4552634, “A New Set of Chemical Starting Points with Plasmodium falciparum Transmission-Blocking Potential for Antimalarial Drug Discovery” (PLoS ONE, 2015).

Each structure is given as a SMILES string. The whole screen tested about 13,000 compounds, of which about 3,200 (25%) showed an effect of 50% or more. The list shows a part of the results.

The subject of the experiment is P. falciparum stage V gametocytes. Details: BacTiter-Glo ATP luminescence viability of purified stage V gametocytes in 384-well plates, per cent inhibition versus DMSO. The note with it: 48 h, 5 µM; inhibitor.
For `N#Cc1ccc2c(c1)CCN(CCC1CCC(NC(=O)c3ccc(-c4ccccn4)s3)CC1)CC2` (centres unmarked) [TCMDC-139840], the “% Inhibition” value is listed as -69.85%. For `Cc1cc(N(C)C)nc(Nc2ccc(NC(=O)c3cccc(F)c3)cc2)n1` [TCMDC-124724], the “% Inhibition” value was 10.45%. With `CSc1ccc(CN2CCC(NC(=O)c3ccc(-c4cccc(Cl)c4)s3)CC2)cc1` [TCMDC-134341], the “% Inhibition” value is 12.93%. With `Cc1onc(-c2ccccc2)c1-c1nc(NC2CCCC(C)C2)no1` (stereo not drawn) [TCMDC-134202], the “% Inhibition” value is -14.49%. As to `O=C(O)C(F)(F)F.c1cc(CNCCc2ccncc2)cc(-c2ccc(-c3nc4ccccc4[nH]3)cc2)c1` [TCMDC-132856], the “% Inhibition” value is -34.48%. Under `c1ccc(CNCc2cccc(-c3csc(-c4nc5ccccc5[nH]4)c3)c2)cc1` [TCMDC-132715] stands -5.062%; under `CNC(=O)c1cc(S(=O)(=O)Nc2ccc(OC)cc2)cs1` [TCMDC-124815], 61.29%; under `COc1ccccc1CNC(=O)c1ccc(N2CCN(c3ccncc3)CC2)cn1` [TCMDC-135158], 60.69%. Under `COc1ccc2nccc([C@@H](O)CN3CCC(NC(=O)Cc4ccc(Br)c5ccccc45)CC3)c2c1` [TCMDC-141168] stands -21.28%; under `COc1ccc2nccc([C@@H](O)CN3C4CCC3CC(NCc3ccc5c(n3)NC(=O)CS5)C4)c2n1` (some centres unmarked) [TCMDC-134697], 50.82%; under `Oc1ccc2ccccc2c1CNC1CCCCCC1` [TCMDC-137607], 9.064%. The value for `COc1ccc2nccc([C@@H](O)CN3CCC(NC(=O)/C=C/c4ccc5cc(C)[nH]c5c4)CC3)c2c1` [TCMDC-141041] was -19.17%; that for `O=C(COc1ccc(Cl)cc1)N1CCC(CN2CCC(c3c[nH]c4ccccc34)CC2)CC1` [TCMDC-139943] was -35.41%. Regarding `CC(=O)Nc1ccc(C(=O)N2CCN(c3ccnc4cc(Cl)ccc34)CC2)cc1` [TCMDC-133574], the “% Inhibition” value is reported as -9.196%. Take `CCCNCc1ccc(-c2ccc(CN(C(=O)c3nn(-c4ccccc4)nc3C)C(C)CN(C)C)cc2)nc1` (centres unmarked) [TCMDC-141551]: the “% Inhibition” value was determined as 64.23%. `CC(=O)N(C)c1cccc(C(=O)Nc2ccc(-c3cccc(-c4nc5ccc(C(F)(F)F)cc5[nH]4)c3)cc2)c1` [TCMDC-137070]: the “% Inhibition” value was -32.74%. With `Cc1cccc2[nH]c(-c3ccc(-c4ccc(CN5CCN(CCC#N)CC5)cc4)cc3)nc12` [TCMDC-133867], the “% Inhibition” value is -11.37%.

The term % Inhibition denotes the drop in the measured response relative to a control, in per cent.
